NPYLR7 agonist – activates Aedes aegypti NPYLR7 receptor. HEK293T NPYLR7/Galpha15, GCaMP6s calcium fluorescence. activation, % at 10 µM. hit rate 0.15% among 270,000. AID 1259423; in the data active means activation above about 40%;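 further: 0% = vehicle and 100% = reference agonist at the receptor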
mcGAS lum – blocks mouse cGAS activity | recombinant cGAS, Kinase-Glo ATP depletion luminescence | hit rate 0.15% among 160,000 | AID 1259399 | Q8C6L5 | inhibition, % at 12.5 µM;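 further: 0% = negative control wells and 100% = reference inhibitor with no enzyme activity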
hcGAS inh – human cGAS inhibition; Q8N884; recombinant h-cGAS, ATP depletion, Kinase-Glo luminescence; inhibition, % at 12.5 µM; hit rate 0.081% among 290,000; AID 1259398;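 further: 0% = vehicle reaction and 100% = reaction without DNA for no activity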
* hit, by the source's call; . = no result given; ! = a repeat was not active. Shown are actives, neighbours in structure and some others; about 0.28% of the full set was active somewhere. Unless noted, no stated cut-off is given here; in the data, active means inhibition above about 40%; inactive means the rest.

SMILES	NPYLR7 agonist	mcGAS lum	hcGAS inh
CC(C)c1nc(NC(=O)CS(=O)(=O)C2CCCC2)n(C)n1	3	.	-10
Cc1cccc(CN2CCN(c3cccc(Cl)c3)C(=O)C2C)c1 (stereo unspecified)	-1	-5	-5
c1ccc(-c2cc(NCc3ccc4c(c3)OCO4)n3ncnc3n2)cc1	.	-4	2
CCCn1ncnc1C(C)NC(=O)CN(C)C1CCCC1 (stereo unspecified)	.	-3	-12
CC(C)(C)c1ccc(-c2nc3ccc(Cl)cn3c2NCc2ccccc2)cc1	-4	-7	-6
CCOC(=O)N1CCC(NC(=O)C2CC23CCN(Cc2ccc(OC)c(OC)c2Cl)CC3)CC1 (stereo unspecified)	8	-25	-6
O=C(O)c1ccc(-n2c(O)c(C=C3C=Nc4ccccc43)sc2=S)cc1	-1	-1	-7
Cn1c2ccccc2c2c(C(F)(F)F)cc(-c3ccccc3)nc21	1	-4	5
C=CCN1C(=O)/C(=C\c2ccc(N(C)C)cc2)SC1=S	7	-7	-7
O=c1c(N=Nc2ccccc2Cl)c(-c2ccccc2)[nH]n1-c1nc(-c2ccccc2)cs1	8	3	22
NC(=O)n1c(O)c(C(=O)c2cccs2)c2cc(Cl)ccc21	-3	.	67*
O=c1oc2c(Br)c(O)c(Br)cc2s1	-3	76*	41*
CC[C@@]1(O)C(=O)OCc2c1cc1n(c2=O)Cc2cc3c(CN(C)C)c(O)ccc3nc2-1	88*	.	-3
COc1cc(C2=NC(=Cc3cc(OC)c4c(c3)OCCO4)C(=O)O2)cc(OC)c1OC	2	.	-8
CC1(C)CC(c2[nH]cnc2-c2ccccc2)CCO1 (stereo unspecified)	58*	.	2
CCOc1cc(C=O)c(O)c(C=O)c1	827*	.	15
O=C1CSC(=S)N1N=Cc1ccc(-c2nc3ccccc3s2)o1	25	.	-1
Cc1ccc(NC(=O)C(=O)N2CCOCC2)cc1Cl	-2	.	-4
Cc1ccc(N2NC(=O)/C(=C/c3cccc(OC(=O)c4cccs4)c3)C2=O)cc1Cl	0	53*	0
CC(C)C(C(=O)O)N1C(=O)/C(=C/c2ccc(N(C)C)cc2)SC1=S (stereo unspecified)	54*	-7	-3
Cc1c(C(=O)O)cnc2c([N+](=O)[O-])cnn12	-12	15	41*
COCCN(Cc1nc(C(=O)N2CCN(c3ccccc3OC)CC2)cs1)C(=O)Nc1c(C)cccc1C	-8	-2	2
CCCn1cnc2c(nnn2C)c1=O	0	.	-4
O=C(NCc1ccccn1)c1ccc(NC(=O)c2ccco2)cc1	19	.	-14
N#CC(C(=O)COc1cc(F)ccc1F)c1nc2ccccc2s1 (stereo unspecified)	9	.	-9
SMILES	NPYLR7 agonist	mcGAS lum	hcGAS inh
COc1ccc(Cc2nc3c(c(N4CCOCC4)n2)CN(C(=O)c2cccc(Br)c2)CC3)cc1	-5	0	2
Cc1cc(N)c2ccccc2[n+]1CCCCCCCCCC[n+]1c(C)cc(N)c2ccccc21	-4	-2	91*!
O=C1SC(Nc2ccc(Br)cc2)C(=O)N1CCN1C(=O)c2ccccc2C1=O (stereo unspecified)	11	-4	-8
N#CC1C(=N)C(C#N)(C#N)C(c2cccs2)C2CSCC=C12 (stereo unspecified)	17	.	-2
CC1=CC(C)C(C(=O)O)C(C(=O)O)C1 (stereo unspecified)	43*	-6	-1
CCOC(=O)N1CCC(NC(=O)c2sc3nc4c(c(C(F)(F)F)c3c2N)CC(C)CC4)CC1 (stereo unspecified)	62*	-4	-6
O=C(c1snc2c(=O)n(Cc3ccccc3)c(=O)[nH]c12)N1CCSCC1	65*	.	-2
N#C/C(=C\c1ccc(O)c(O)c1)C(=O)Nc1ccccc1	147*	3	17
O=C(OCN1C(=O)c2ccccc2C1=O)c1ccccc1	22	.	-15
CCCCNc1ccc(NCCCC)c2c1C(=O)c1ccccc1C2=O	0	-7	-12
COc1ccc(OCC(=O)NCc2cc(-c3ccc4c(c3)OCO4)on2)cc1	3	-8	-12
O=C(CCC1CCCC1)Nc1c(-c2cccc(F)c2)nc2ccccn12	-5	1	0
Cc1cccc(S(=O)(=O)NCCc2csc3nc(-c4ccccc4C)nn23)c1	2	-8	-9
COc1ccc(/C=C/c2ccc3ccccc3n2)c(OC)c1	2	-10	-11
CCOc1cc(/C=C2/Oc3cc(O)ccc3C2=O)cc(Cl)c1OCC(=O)N(C)C	150*	.	-5
COc1cc(OC)c(OC)cc1C=C1N=C(c2cccc(C)c2)OC1=O	3	.	-6

Screening data as filed in PubChem BioAssay.
